Compound activity: PubChem BioAssay, Sanford-Burnham Center for Chemical Genomics
Shown are actives, neighbours in structure and some others; about 31% of the full set was active somewhere.
CYP2C9 act: activators of human CYP2C9. P11712. recombinant CYP2C9, luciferin-H conversion, luminescence; hits give high values; factor 1 = untreated enzyme, 0 = blocked. activation factor at 5 µM. actives 1.4% (n = 96,000). AID 1024;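 active = activation factor of 2 or more for CYP2C9 at a 5 µM dose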;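 note: 0 = sulfaphenazole-blocked wells and 1 = vehicle-only wells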
CYP2C9 inh: inhibitors of human CYP2C9. CYP2C9 Supersomes, luciferin-H conversion, luminescence. P11712. actives 20% (n = 96,000). inhibition, % at 5 µM;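 active = blocking of liver enzyme CYP2C9 beyond about 50% at 5 µM, limit read from the data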
PLAP act: activators of human placental alkaline phosphatase; purified PLAP enzyme, luminescent substrate read-out; hits give high values; activation fold at 20 µM; P05187; actives 1.2% (n = 96,000); in the data active = activation fold above about 2
Target sequence (P05187 whole entry, looked up): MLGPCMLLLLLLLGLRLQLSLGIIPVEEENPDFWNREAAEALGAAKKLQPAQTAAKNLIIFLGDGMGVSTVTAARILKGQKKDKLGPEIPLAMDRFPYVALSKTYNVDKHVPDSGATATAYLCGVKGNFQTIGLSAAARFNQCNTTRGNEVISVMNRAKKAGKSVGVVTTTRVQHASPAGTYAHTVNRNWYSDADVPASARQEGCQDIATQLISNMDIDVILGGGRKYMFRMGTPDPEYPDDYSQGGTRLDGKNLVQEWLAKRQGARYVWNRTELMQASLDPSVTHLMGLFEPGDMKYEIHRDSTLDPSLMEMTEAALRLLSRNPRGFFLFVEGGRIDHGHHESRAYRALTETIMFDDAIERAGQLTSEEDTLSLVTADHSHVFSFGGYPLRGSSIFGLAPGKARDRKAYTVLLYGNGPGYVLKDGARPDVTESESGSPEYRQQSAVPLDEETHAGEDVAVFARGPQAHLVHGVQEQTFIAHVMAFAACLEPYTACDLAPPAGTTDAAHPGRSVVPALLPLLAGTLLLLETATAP
CYP2C19 inhib: blocks human cytochrome P450 2C19; P33261; CYP2C19 Supersomes, luciferin-H EGE luminescence, 30 min; inhibition, % at 5 µM; actives 21% (n = 96,000); AID 778;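 active = CYP2C19 inhibition above a set limit at 5 µM in the primary screen, cut at about 50% in these data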;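 note: plate controls were negative control wells for no effect and 2.5 mM tranylcypromine positive control for full effect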
CYP2C19 activ: cytochrome P450 2C19 (human) activation; P33261; recombinant CYP2C19, luciferin-H EGE luminescence; hits give high values; 0 = fully inhibited enzyme, 1 = untreated enzyme; activation factor at 5 µM; 96,000 tested, under 10 active; AID 1025;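 active = activation factor of at least 2 at 5 µM in the primary screen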;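 note: 0 = wells with 2.5 mM tranylcypromine and 1 = vehicle-only wells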
Active calls of the source: *.

SMILES	CYP2C9 act	CYP2C9 inh	PLAP act	CYP2C19 inhib	CYP2C19 activ
Nc1ncc(Br)cc1S(=O)(=O)NCCC(=O)N1CCN(c2ncccn2)CC1	0.6	41	1	60*	0.4
C/C(=N/NS(=O)(=O)c1ccc(Cl)cc1)c1cccc(O)c1	0.8	23	1	22	0.8
CCOC(=O)N1CCN(C2CC(=O)N(c3ccc(Oc4ccccc4)cc3)C2=O)CC1 (configuration not stated)	0.9	9	1.8	-12	1.1
Cc1ccc(C2=NC(C)(C)NC2=O)cc1	1	3	0.9	84*	0.2
COc1ccccc1N(C(=O)c1ccco1)C(C(=O)NC1CCCC1)c1cccnc1 (configuration not stated)	1.2	-18	1	-5	1
COCCNS(=O)(=O)c1cc(OC)c(Cl)cc1Cl	1.6	-55	1	68*	0.3
CCS(=O)(=O)c1ccc(O)c(N2C(=O)C3C4C=CC(C4)C3C2=O)c1 (configuration not stated)	1	-4	1.1	-3	1
COC(=O)C(Cc1ccc(O)cc1)NC(=O)C(C)Oc1ccccc1 (configuration not stated)	0.4	58*	0.7	94*	0.1
CN(C)c1nc(Oc2ccc(N)cc2)nc(N(C)C)n1	0.9	14	1.1	32	0.7
O=C(Cn1c(-c2ccccc2)noc1=O)Nc1ccc(N2CCCCCC2)cc1	1	2	1.1	-10	1.1
O=C(NCCOc1nc(N2CCOCC2)nc(N2CCOCC2)n1)Nc1ccc(Cl)cc1	0.8	16	0.9	31	0.7
COc1cccc(NC(=O)CSc2nccn2-c2cccc(OC)c2)c1	0.7	26	0.9	61*	0.4
O=C(CSc1nc2ccccc2c(=O)n1NC(=O)c1ccccc1)c1ccccc1	0.1	86*	1.1	33	0.7
CC(C)CNC(=O)c1cccc(C(=O)NCC(C)C)c1	0.7	33	1.2	38	0.6
CCCCCn1c2nc3ccccc3nc2c2c(=O)n(CC3CCCO3)c(C)nc21 (configuration not stated)	0.3	74*	1.6	13	0.9
O=C(Cc1csc(N2CCOCC2)n1)N/N=C/c1ccc(F)cc1	0.8	22	1.6	6	0.9
C=CCN=C1SCC(=O)N1S(=O)(=O)c1ccccc1	1	4	1.3	40	0.6
CC(/C=N/Nc1nnc2c(n1)[nH]c1ccccc12)=C\c1ccco1	1.1	-5	1.4	80*	0.2
O=C(NCc1ccco1)C1(c2ccc(Br)cc2)CCCC1	0.3	70*	1	31	0.7
Cc1cccc(N(CC(=O)Nc2c(C)n(C)n(-c3ccccc3)c2=O)S(C)(=O)=O)c1C	0.9	12	1.1	91*	0.1
COc1ccccc1-c1ccc(=O)n(CC(=O)NC(C)(C)C)n1	1.4	-43	1	-1	1
CCN1C(=O)c2cccc3c(S(=O)(=O)Nc4ccncc4)ccc1c23	0.3	66*	1	6	0.9
COC(=O)N1CCN(c2ccc(Cl)c(Cl)c2)CC1	0.7	28	1	66*	0.3
Cc1c(Cl)cnc(NC(=O)COC(=O)C(NC(=O)c2ccco2)C(C)C)c1Cl (configuration not stated)	0.5	50	1.3	77*	0.2
COc1cc(NC(=O)c2cccs2)c(OC)cc1NC(=O)CCn1nnc2ccccc21	0.5	46	1	28	0.7
SMILES	CYP2C9 act	CYP2C9 inh	PLAP act	CYP2C19 inhib	CYP2C19 activ
Nc1cc(-c2ccccc2)nn1Cc1ccc(Cl)cc1	0.2	75*	0.9	93*	0.1
CCCNC(=O)NC(=O)CSc1ncc(C(F)(F)F)cc1Cl	1.1	-6	0.7	70*	0.3
CCCCc1[nH]c(=O)c(C#N)c2c1CSC(C)(C)C2	0.6	37	1.5	63*	0.4
CCN=C1SC(CC(=O)Nc2ccccc2)C(=O)N1CC (configuration not stated)	1	-1	0.9	34	0.7
Cn1c2ccccc2c2c(C(=O)NCc3ccco3)cn(C3CCCCC3)c(=O)c21	0.5	45	1.8	20	0.8
CN(Cc1ccccc1)C(=O)c1cc2ccccc2o1	0.6	36	0.9	94*	0.1
CCOC(=O)C1=C(C)NC(=O)NC1c1cc(C)sc1C (configuration not stated)	1	0	0.9	7	0.9
C=Cc1cccc(NC(=O)COc2ccccc2)c1	1.1	-5	0.8	87*	0.1
CCn1cc(CNC(=O)CCc2ccc(OC)cc2)cn1	1	2	1	15	0.8
CC(C)C(NC(=O)C1CCCCC1)C(=O)NC1=NCCS1 (configuration not stated)	0.9	12	1.1	20	0.8
COC(=O)CCC(=O)Nc1sc2c(c1C#N)CCCC2	0.9	14	1	15	0.8
